# Assay results as given in PubChem BioAssay AID624483 (NMMLSC, 2012).
# Out of some 360,000 compounds screened, about 11,000 (3.1%) were called active. Not shown: some 2% with an inconclusive outcome. Many of the other results were omitted from the sample, so actives are more common in it than they were. Unmarked numbers belong to inactive results. No stated cut-off is given here; in the data, active means fluorescence intensity above about 16000; inconclusive means no clear call, values can overlap the other calls; inactive means below that.
# Assay: compound fluorescence in toxin protease inhibitor counterscreen, primary screen, artefact control for toxin protease inhibitor project, biochemical, multiplex microsphere, HTS (AID 624483)
# Conditions: compound autofluorescence counterscreen, microsphere flow cytometry; hits give high values
row,Compound,fluorescence intensity
1,O=C1C(Sc2cccc(F)c2)=C[C@@]2(O)CC[C@@H](O)[C@]1(Sc1cccc(F)c1)[C@H]2O,5520
2,COC(=O)[C@@]1(Sc2ccc(C)cc2)CC(=O)N(c2cccc(SC)c2)[C@@H]1c1ccccc1,4090
3,COc1ccc(CN2CCC(C)(Oc3cccc(F)c3)C2)c2ccccc12 (stereo not drawn),3240
4,Cc1cccc(C)c1-n1nnnc1C(CCc1ccccc1)N1CCN(C/C=C/c2ccccc2)CC1 (stereo not drawn),5940
5,Cc1ccc(F)c(S(=O)(=O)NC(=O)C2(C)CCN2C(=O)CCc2cccs2)c1 (stereo not drawn),3440
6,COc1ccc(CCCc2nnc(SCc3nc4ccccc4c(=O)[nH]3)n2C)cc1,4610
7,Clc1ccc(C=NC23CN4CN(CN(C4)C2)C3)cc1,3520
8,Cc1cccc(NC(=O)CSc2nnc(CCCCCNC(=O)OC(C)(C)C)o2)c1C,20100 (active)
9,CC1(C(=O)NCc2ccc3c(c2)OCO3)CCN1C(=O)Cc1cccc2ccccc12 (stereo not drawn),2930
10,Nc1ncnc2c1ncn2[C@@H]1O[C@H](C(=O)N2CCSC2)[C@@H](O)[C@H]1O,5590
11,COC(=O)c1ccc(C2C(Oc3ccccc3C)C(=O)N2CCc2ccc(OC)c(OC)c2)cc1 (stereo not drawn),2780
12,COc1ccccc1N1CCN(Cc2ccc(OC)c3ccccc23)CC1,21400 (active)
13,OC(c1ccccc1)C(CN1CCOCC1)c1ccccc1 (stereo not drawn),4580
14,NC(=O)Cn1c(=O)oc2ccccc21,19700 (active)
15,NC(=O)c1sc2nc3c(c(-c4ccccc4)c2c1N)CCC3,24800 (active)
16,CCCNC(=O)C1(C)CCN(Cc2csc(-c3ccc(Cl)cc3)n2)C1 (stereo not drawn),3720
17,CNC(=O)c1csc(-c2ccccc2)n1,22300 (active)
18,N#Cc1ccc(-c2ccc(Cl)cc2)nc1Oc1ccc(F)cc1,9640
19,Cc1ccccc1CSc1nnc(CCCCCNC(=O)OC(C)(C)C)o1,3660
20,CN1OC[C@@H]2CN(C(=O)c3cccc4ccccc34)[C@H](c3ccc(N4CCCCC4)cc3)C[C@@H]21,11700
21,CCCCCCOC(=O)NCC(O)c1ccccc1 (stereo not drawn),17600 (active)
22,Cc1ccc(S(=O)(=O)NCC(C)NS(C)(=O)=O)cc1 (stereo not drawn),17300 (active)
23,CC(C)(C)CC(=O)Nc1nc(C(N)Cc2ccc(C(F)(F)F)cc2)cs1 (stereo not drawn),2950
24,COC(=O)c1cc(OC)c(OC)cc1NC(=O)CSc1ccc(C)cc1,25800 (active)

row,Compound,fluorescence intensity
1,COc1ccc(-c2nc(SCC(=O)N3CCCC3)n[nH]2)cc1,5340
2,O=C(NCc1ccc(F)cc1F)[C@@H]1CCCN1C(=O)[C@@H]1CCCN1C(=O)c1cccc(Cl)c1,6340
3,Cc1cc(C(=O)N2CCCC2(C)C(=O)O)c(C)o1 (stereo not drawn),4080
4,CCCNC(=O)CCc1c(C)nc2c(c(C)nn2-c2ccc(C)cc2)c1C,3860
5,COc1ccc(NC(=O)CCC(=O)Nc2nnc(C3CCCCC3)s2)cc1,5270
6,CN(Cc1ccccc1)c1nc2c(c(=O)[nH]c(=O)n2C)n1CCSc1nc2ccccc2[nH]1,3450
7,O=C(COC(=O)c1ccc(Cl)nc1)NCc1cccs1,4330
8,CCCCC(=O)N(C)c1c(CC)nc2c(OCc3ccc(S(C)(=O)=O)cc3)cccn12,4320
9,Cc1noc(C)c1C(=O)OCC(=O)/C=C1\N(C)c2ccccc2C1(C)C,23200 (active)
10,CCCNC(=O)C1(C)CCCN(C(=O)c2cccc(OC(C)=O)c2C)C1 (stereo not drawn),2790
11,CCn1nc(C)c(NC(=O)/C=C/c2ccc(OC)c(COc3ccc(Br)cc3)c2)c1C,24100 (active)
12,CCCC/S(C)=N/S(=O)(=O)c1ccc(C)cc1 (stereo not drawn),1940
13,CCCCNC(=O)OC1CC2CC1[C@H]1CCCCN1C2=O (stereo partly drawn),5740
14,CC1CCN(C(=O)c2ccc(S(=O)(=O)Cc3cc(F)ccc3F)c([N+](=O)[O-])c2)CC1,2510
15,COc1ccc(C2C(C#N)=C(N)Oc3cc(N)ccc32)cc1OC (stereo not drawn),23300 (active)
16,COC(=O)c1nc(NC(=O)c2ccccc2)n[nH]1,19900 (active)
17,COc1ccc(NS(=O)(=O)c2cccc(C(=O)NCCc3ccc(S(N)(=O)=O)cc3)c2)cc1,8740
18,CCCCC(C(=O)NC(C)(C)C)N(Cc1ccccc1)C(=O)c1snc(C(N)=O)c1N (stereo not drawn),3460
19,COC(=O)C1[C@H]2SC(C)(C)C(C(=O)OC)N2C(=O)N1Cc1nc2ccccc2s1 (stereo partly drawn),3920
20,O=C(NCc1ccc2c(c1)OCO2)C1CCCN(S(=O)(=O)c2cccs2)C1 (stereo not drawn),5650
21,CN1CCN(C(=O)N2c3ccccc3CCc3ccccc32)CC1,4530
22,COc1ccc(S(=O)(=O)N2CCC(C(=O)N3CCc4ccccc4C3)CC2)cc1OC,18500 (active)
23,Cn1c(=O)oc2cc(S(=O)(=O)NCCC(=O)NCc3ccccc3Cl)ccc21,4110
24,CC(C)N1CCC(=NNc2ccc([N+](=O)[O-])cc2S(=O)(=O)N2CCOCC2)CC1,3480

row,Compound,fluorescence intensity
1,Clc1ccc2c(c1)C1=C(C(c3ccncc3)O2)C(c2ccc(Br)cc2)n2ncnc2N1 (stereo not drawn),16600 (active)
2,Cc1oc(-c2cccc(Cl)c2)[n+]([O-])c1C,3960
3,Cc1nc(CC(=O)NNS(=O)(=O)c2ccc(F)c(Cl)c2)cs1,2630
4,Oc1cc2c(cc1CN1CCN(c3ccccc3)CC1)OCO2,5830
5,CC1(C(=O)Nc2cccc(Oc3ccccc3)c2)CCN1Cc1ccccc1Cl (stereo not drawn),2960
6,COc1ccc(C(C#N)N2N=C(C)CC2(C)C)cc1 (stereo not drawn),4130
7,Cc1ccccc1OCc1nnc(SCC(=O)N2c3ccccc3Sc3ccc(Cl)cc32)o1,20200 (active)
8,CC(C)(C)Cc1c(C2CCCCC2)nc2ccc(Br)cn12,5440
9,Cc1nc2c(OCc3ccc(Cl)cc3)cccn2c1N(C)Cc1cccs1,3830
10,OCCN1CCN(c2ncnc3c2ncn3[C@H]2CN(Cc3ccco3)C[C@@H](CO)O2)CC1,2940
11,Cc1ccc(Cn2cc(CN3CC(N4CCN(C)CC4)CS3(=O)=O)nn2)cc1 (stereo not drawn),5630
12,CCOc1ccc(NC(=O)CSc2nncn2C)cc1,3760
13,CCCCn1nnnc1C1(C)CCC(=O)N1Cc1ccc(OC)c(OC)c1 (stereo not drawn),5290
14,O=C(c1ccc(Cl)cc1)c1ccc(OCC(O)CN2CCCCC2)cc1 (stereo not drawn),4210
15,Cc1ccc(CN2CC(N3CCC(Cc4ccccc4)CC3)CS2(=O)=O)cc1 (stereo not drawn),6680
16,CSc1nc(-c2ccco2)nn1C(=O)CCc1ccccc1,22700 (active)
17,COc1ccc(CC(=O)NCc2nnc(SCC(=O)Nc3nccs3)n2C)cc1,4710
18,COc1cc(C(O)c2nc(-c3cccc(C(=O)O)c3)cs2)ccc1F (stereo not drawn),3440
19,CCC1(C)Cc2c(sc3[nH]c(=S)n(Cc4ccccc4)c(=O)c23)CO1 (stereo not drawn),2880
20,COc1ccc(N2CCN(C(=O)c3cn(C)c4ccc(S(=O)(=O)N5CCOCC5)cc4c3=O)CC2)cc1,5270
21,CCOC(=O)C1(C)CCCN(C(=O)c2cccc(Cl)c2)C1 (stereo not drawn),3450
22,Cn1cccc1Cc1nnc(SCC(=O)NCCc2ccccc2)n1-c1ccc(F)cc1,5310
23,CCOc1ccc(N=Cc2c(O)n(-c3cccc(C)n3)c(=O)c3ccccc23)cc1,20300 (active)
24,CCCCc1ccc(S(=O)(=O)NC(=O)C2(C)CCN2C(=O)c2ccccc2)cc1 (stereo not drawn),3420

row,Compound,fluorescence intensity
1,O=c1oc2ccccc2c(CNc2ccccc2)c1[N+](=O)[O-],3710
2,O=C1C(C=NCC2CCCO2)=C(O)c2ccccc21 (stereo not drawn),21000 (active)
3,Cc1ccc(C(=O)c2c(NC(=O)c3ccccc3)sc(C)c2C)cc1,24600 (active)
4,O=C(Nc1cccc(C(=O)NC2CC2)c1)c1ccc(F)c(S(=O)(=O)N2CCOCC2)c1,6040
5,O=C1CCCc2c1[nH]c1ccc(Br)cc21,10300
6,O=S1(=O)CC(N2CCN(c3ccccn3)CC2)CN1Cc1ccc(F)cc1 (stereo not drawn),5970
7,CC(C)(C)c1ccc(S(=O)(=O)NC(=O)C2(C)CCN2C(=O)CC2CC2)cc1 (stereo not drawn),4180
8,FC(F)(F)COc1nc(N2CCCCC2)nc(N2CCNCC2)n1,2450
9,CC(C)(C)S(=O)N1Cc2cc(C(=O)NCCCN3CCOCC3)nc(-c3cccc(-c4cc5ccccc5o4)c3)c2[C@H]1CCO (stereo partly drawn),4620
10,CCN(c1ccccc1)S(=O)(=O)c1cc(C(=O)NCc2ccccn2)ccc1C,6330
11,COC(=O)c1ccc(OCC(O)CN(CCO)CC(O)Cn2ccc3ccccc32)cc1 (stereo not drawn),2540
12,CCOc1ncccc1C(=O)OCC(=O)N1c2ccccc2CC1C (stereo not drawn),3090
13,CCCCn1c(N)c(N(CC)C(=O)/C=C/c2ccco2)c(=O)[nH]c1=O,3280
14,CCc1oc(-c2ccc(OC)cc2)c(C(=O)OCCCCCO)c1C(C)OCCO (stereo not drawn),5030
15,COC(=O)[C@]12CCCCC=C1N(Cc1ccco1)C(=O)[C@H](CC(=O)NCC1CCCCC1)C2,4680
16,O=C(Nc1ccccc1)c1ccc2nsnc2c1,16300 (active)
17,Clc1ccc(-c2nnc(SCc3nc4ccccc4s3)o2)cc1,2530
18,NC(=O)COC(=O)c1cc(S(=O)(=O)N2CCN(c3ccccc3)CC2)ccc1Cl,2210
19,O=C(COc1ccc([N+](=O)[O-])cc1Cl)Nc1ccc2[nH]c(=O)[nH]c2c1,4100
20,N#Cc1c(NCCO)ccc([N+](=O)[O-])c1NCCO,3950
21,Clc1ccc(CSc2nnc([C@@H]3CCCN3)o2)cc1,6580
